Experimental data taken from PubChem BioAssay (NCATS).

What follows are compounds tested against Catechol O-methyltransferase (Homo sapiens) (UniProt P21964) (assay: Confirmatory Screen for Target Class Profiling of Small Molecule Inhibitors of Methyltransferases (AID 1745852)). Conditions: MTase-Glo luminescence, SAH detection, recombinant enzyme; measured here: COMT max response; stronger effect = lower value.
Chain of Catechol O-methyltransferase (Homo sapiens) (P21964 whole entry, looked up): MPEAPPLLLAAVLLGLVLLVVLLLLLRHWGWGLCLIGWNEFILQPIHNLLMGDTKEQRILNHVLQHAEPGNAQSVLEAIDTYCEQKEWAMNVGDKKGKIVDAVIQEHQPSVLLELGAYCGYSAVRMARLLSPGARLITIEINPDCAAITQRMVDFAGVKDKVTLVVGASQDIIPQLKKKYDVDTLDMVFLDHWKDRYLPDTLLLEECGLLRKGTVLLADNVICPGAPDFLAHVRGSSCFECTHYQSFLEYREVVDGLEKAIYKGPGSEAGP

| SMILES | activity [%] |
| --- | --- |
| C[S+](=O)([O-])N1CCC(Cn2ccc3c(N4CCOCC4)nc(-c4cccc5[nH]ncc45)cc32)CC1 | -13.4 |
| COC(=O)c1nc(NC(=O)Cn2nc3c(cc2=O)CCCC3)sc1C(C)C | -1.05 |
| CN(C)CCNC(=O)c1ccnc(-c2nnc3ccc(N(C)c4ccccc4)nn23)c1 | -5.96 |
| CN(CCc1nc2ccc(Cl)cc2[nH]1)c1cc(C2CC(O)C2)nc(N)n1 (stereo unspecified) | 4.84 |
| COC(=O)C(Cc1c[nH]c2ccccc12)NC(=O)c1ccccc1Br (stereo unspecified) | -2.16 |
| CCc1ccc(N2C(=O)c3cc4sccc4n3CC2(C)C(=O)NC2CCCCCC2)cc1 (stereo unspecified) | -4.01 |
| Oc1ccc(NCCN2CCCC2)cc1 | -10.9 |
| Cc1ccc(S(=O)(=O)c2nnn3c2nc(N2CCC(N4CCCCC4)CC2)c2ccccc23)cc1C | -1.85 |
| CC(C)Cn1c(=O)c2ccccc2n2c(CCC(=O)NCCc3ccc(Cl)cc3)nnc12 | -5.92 |
| CN(CCCNC(=O)CCc1nnc2n(Cc3ccccc3)c(=O)c3ccccc3n12)Cc1ccccc1 | 1.61 |
| COC(=O)[C@@H]1Cc2ncn(Cc3ccc(Cl)cc3)c2CN1CCCc1ccccc1 | 0.13 |
| CN1CCC(N2CC[C@H](c3nc4ccc(C(F)(F)F)cc4[nH]3)C2)CC1 | 7.98 |
| O=C(NCc1ccc(Cl)cc1)c1ccc2c(=O)[nH]c3c(C(=O)NC4CCCC4)sc(=S)n3c2c1 | -32.6 |
| Cc1ccc(NS(=O)(=O)c2ccc3[nH]c(=O)[nH]c3c2)cc1F | -8.47 |
| CC1(C(=O)NC2CCCCCC2)Cn2c(cc3occc32)C(=O)N1Cc1ccc2c(c1)OCO2 (stereo unspecified) | -5.04 |
| CCCn1c(=O)c2cc(F)ccc2n2c(SCc3c(F)cccc3Cl)nnc12 | 4.81 |
